The values below come from PubChem BioAssay.

Active and inactive are the calls of the source. Unless noted, the rule behind the calls is not given here.

Assay [1] in a line: HepG2 liver cancer cell viability effects, profiling panel, resazurin fluorescence, 24 h, PK04 Diversity Set (AID 1172). Particulars: higher = more signal.
Assay [2] in a line: basal S. cerevisiae growth modulation, no modifier, primary screen, OD600, strain BY4716, 24 h, basal condition (AID 1173). Particulars: OD600, 24 h, higher = more signal, called active from +8 up or from −8 down.
Assay [3] in a line: MM1S myeloma cell viability, profiling panel, resazurin fluorescence, basal, 24 h, PK04 Diversity Set (AID 1174). Particulars: higher = more signal, called active from +8 up or from −8 down.
The target of assay [4] is Dihydroorotate dehydrogenase (quinone), mitochondrial (Plasmodium falciparum (isolate 3D7)) (UniProt Q08210). Description: PfDHODH enzyme inhibitors, primary screen, biochemical, C-terminal His tag, absorbance 600 nm (AID 1175).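 Note: recombinant parasite enzyme with a five histidine tag at its C terminus.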 The following applies: DCIP absorbance 600 nm, higher = more signal, called active from +8 up or from −8 down.
Sequence of Dihydroorotate dehydrogenase (quinone), mitochondrial (Plasmodium falciparum (isolate 3D7)) (Q08210 whole entry, looked up): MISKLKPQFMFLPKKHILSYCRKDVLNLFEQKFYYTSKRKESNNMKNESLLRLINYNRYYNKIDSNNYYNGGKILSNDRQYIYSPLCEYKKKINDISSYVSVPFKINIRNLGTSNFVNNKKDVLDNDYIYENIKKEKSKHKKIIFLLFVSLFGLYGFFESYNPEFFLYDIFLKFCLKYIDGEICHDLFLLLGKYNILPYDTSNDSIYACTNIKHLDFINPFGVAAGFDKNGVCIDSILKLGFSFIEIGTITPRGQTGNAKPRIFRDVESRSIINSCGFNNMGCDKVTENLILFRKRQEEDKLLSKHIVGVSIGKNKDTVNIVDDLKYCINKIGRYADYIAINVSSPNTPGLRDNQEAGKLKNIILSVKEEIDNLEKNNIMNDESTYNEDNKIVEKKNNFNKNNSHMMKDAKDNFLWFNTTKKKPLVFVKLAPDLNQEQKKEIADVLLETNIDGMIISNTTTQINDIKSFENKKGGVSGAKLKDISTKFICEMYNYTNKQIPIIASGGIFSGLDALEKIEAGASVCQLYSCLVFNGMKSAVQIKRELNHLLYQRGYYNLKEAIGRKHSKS
Assay [5] can be described thus: P. aeruginosa biofilm formation inhibitors, primary screen, strain PAO1, LB-PBS medium, absorbance 600 nm (AID 1176). The following applies: P. aeruginosa PAO1 growth/biofilm, A600, 12 h; higher = more signal.
The nature of assay [6]: S. cerevisiae RM11-1a growth modifiers, primary screen, strain RM11-1a, OD600, basal, 24 h (AID 1177).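 Note: cultures grown under basal conditions with no added stressor.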 The following applies: OD600, 24 h, higher = more signal, called active from +8 up or from −8 down.
The nature of assay [7]: E. coli acrAB mutant growth effects, primary screen, E. coli filamentation inducers, strain DRC39, OD650, 24 h (AID 1178).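 Note: growth measured as culture turbidity by optical density at 650 nm.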 Particulars: higher = more signal, called active from +8 up or from −8 down.
Assay [8] in a line: E. coli acrAB mutant growth effects, primary screen, E. coli filamentation inducers, strain DRC39, OD650, 48 h (AID 1179).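 Note: screen aims at cell division blockers that make cells filament.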 Particulars: E. coli DRC39 delta-acrAB growth, higher = more signal, called active from +8 up or from −8 down.
A short description of assay [9]: RPMI8226 myeloma cell viability, profiling panel, resazurin fluorescence, basal, 24 h, PK04 Diversity Set (AID 1180).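 Note: RPMI8826 multiple myeloma cell line at 5000 cells per well.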 The following applies: higher = more signal.
For assay [10], the target named is E3 ubiquitin-protein ligase XIAP (Homo sapiens) (UniProt P98170). In words: XIAP binders, primary screen, biophysical, small-molecule microarray, fluorescence 635 nm (AID 1181).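 Note: score merges 667 nm emission and signal to noise over triplicate slides.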 Particulars: small-molecule microarray binding, higher = more signal.
Sequence of E3 ubiquitin-protein ligase XIAP (Homo sapiens) (P98170 whole entry, looked up): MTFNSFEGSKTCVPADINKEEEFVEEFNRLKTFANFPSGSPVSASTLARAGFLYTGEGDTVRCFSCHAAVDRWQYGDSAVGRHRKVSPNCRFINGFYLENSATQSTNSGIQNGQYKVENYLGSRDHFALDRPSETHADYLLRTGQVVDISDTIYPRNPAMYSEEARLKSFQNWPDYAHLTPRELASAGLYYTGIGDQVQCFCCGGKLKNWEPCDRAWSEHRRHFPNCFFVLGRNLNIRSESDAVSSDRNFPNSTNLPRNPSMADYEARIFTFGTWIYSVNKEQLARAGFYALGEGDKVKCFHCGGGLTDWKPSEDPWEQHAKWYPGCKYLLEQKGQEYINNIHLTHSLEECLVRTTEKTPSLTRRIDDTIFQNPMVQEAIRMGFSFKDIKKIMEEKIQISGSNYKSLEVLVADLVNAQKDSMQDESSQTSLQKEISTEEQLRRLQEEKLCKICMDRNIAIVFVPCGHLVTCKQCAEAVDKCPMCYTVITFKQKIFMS
For assay [11], the system named is XIP peptide (Xip251-270) binding. Description: small-molecule binders of XIP peptide, primary screen, biochemical, small-molecule microarray, fluorescence 635/667 nm, 0.1 µg/mL protein (AID 1182). Particulars: fluorescent protein binding, 635 nm, higher = more signal, called active from +8 up or from −8 down.
Assay [12] deals with XIP peptide (Xip251-270). Description: small-molecule binders of XIP peptide, primary screen, biochemical, small-molecule microarray, fluorescence 635/667 nm, 0.5 µg/mL protein (AID 1183). Particulars: small-molecule microarray binding, fluorescence 635 nm; higher = more signal.
Assay [13] can be described thus: Plasmodium falciparum growth inhibition, primary screen, strain 3D7, DAPI fluorescence, 100 nL (AID 1184).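 Note: parasites grown inside human red blood cells in medium with human serum.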 The following applies: P. falciparum 3D7 growth, 3 d, higher = more signal.
In assay [14] the target is Homeobox protein Hox-A13 (Mus musculus) (UniProt Q62424). In words: inhibitors of HoxA13-DNA binding, primary screen, biochemical, fluorescence polarization, labeled oligonucleotide (AID 1185). The following applies: 15 min, higher = more signal, called active from +8 up or from −8 down.
Sequence of Homeobox protein Hox-A13 (Mus musculus) (Q62424 whole entry, looked up): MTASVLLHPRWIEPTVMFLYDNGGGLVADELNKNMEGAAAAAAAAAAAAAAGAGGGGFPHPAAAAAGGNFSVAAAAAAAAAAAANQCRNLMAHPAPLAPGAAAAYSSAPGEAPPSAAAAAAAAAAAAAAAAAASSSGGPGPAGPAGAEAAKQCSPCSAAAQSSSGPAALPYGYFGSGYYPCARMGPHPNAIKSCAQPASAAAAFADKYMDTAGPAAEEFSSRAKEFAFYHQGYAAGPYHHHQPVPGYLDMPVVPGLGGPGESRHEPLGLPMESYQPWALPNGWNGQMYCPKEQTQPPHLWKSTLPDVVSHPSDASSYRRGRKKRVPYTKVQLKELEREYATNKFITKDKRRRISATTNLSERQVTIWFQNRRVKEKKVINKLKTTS
Assay [15] in a line: inhibitors of hydroxyurea-induced Chk1 phosphorylation, primary screen, imaging, HeLa, phospho-Chk1 antibody, percent positive cells (AID 1186). Particulars: hydroxyurea-induced phospho-Chk1 immunofluorescence imaging, higher = more signal.
Assay [16] is described as follows: inhibitors of hydroxyurea-induced Chk1 phosphorylation, primary screen, imaging, HeLa, phospho-Chk1 nuclear intensity (AID 1187). The following applies: hydroxyurea-induced phospho-Chk1 immunofluorescence imaging, higher = more signal.

For the compound `COCCCNC(=O)[C@@H]1c2ccccc2C(=O)N(C2CCCCC2)[C@H]1c1ccc(CO)cc1`, the z-score was 0.559 in assay [1]; -0.32 (inactive) in assay [2]; 0.614 (inactive) in [3]; 0.745 (inactive) in assay [5]; -0.611 (inactive) in assay [6]; 0.0359 (inactive) in assay [7]. Moreover, the z-score in assay [8] was -0.122 (inactive); in assay [9], 0.505; in [13], -1.76; in [14] it was -0.837 (inactive); in assay [15], 0.226 (inactive); in assay [16], -0.182 (inactive). For the same compound, the composite z-score in assay [4] is -0.271 (inactive); in [10] it was -0.0773; in [11], -0.209 (inactive); in assay [12], 0.339.

For the compound `COc1ccc(CCNC(=O)[C@@]2(Sc3ccc(C)cc3)CC(=O)N(C(C)C)[C@@H]2c2ccc(CO)cc2)cc1`, the z-score in assay [1] is -0.335; in assay [2] it was 0.748 (inactive); in [3] it was -0.416 (inactive); in assay [5] it was 0.745 (inactive); in assay [6], 1.06 (inactive); in assay [7], -0.252 (inactive). For the same compound, the z-score in assay [8] was -0.602 (inactive); in assay [9], -0.218; in assay [13], -0.302; in assay [14], -3.28 (inactive); in assay [15], 0.0372 (inactive); in assay [16] it was -0.0512 (inactive). The composite z-score in assay [4] is 0.557 (inactive); in [10], 0.0132; in assay [11], 0.117 (inactive); in [12], 0.66.

For `CCCCC(O)C1C=CC2C(=O)NC(=O)C2N1Nc1ccc(Cl)cc1Cl` (configuration not stated), the z-score in [1] is -2.57; in assay [2] it was -16.6 (active); in assay [3] it was -2.26 (inactive); in assay [5], 0.546 (inactive); in assay [6] it was -5.12 (inactive); in assay [7], -0.818 (inactive). Moreover, the z-score in assay [8] was -1.31 (inactive); in [9], -2.01; in assay [13] it was -0.565; in assay [14] it was -4.78 (inactive); in assay [15], -0.515 (inactive); in [16] it was -0.438 (inactive). Moreover, the composite z-score in assay [4] was -0.2 (inactive); in assay [10], -0.272; in [11] it was -0.0109 (inactive); in assay [12] it was -0.405.

Consider `COCCOC(=O)N1C(=O)[C@@]2(c3cc(C#CC4(O)CCCCCC4)ccc31)[C@H](C(=O)N1CCc3cc(OC)c(OC)cc3C1)[C@H]1C(=O)O[C@H](c3ccccc3)[C@H](c3ccccc3)N1[C@@H]2c1ccc(O)cc1`, for which the z-score in [1] is -0.511; in assay [2] it was 0.257 (inactive); in assay [3] it was -0.263 (inactive); in [5] it was 1.18 (inactive); in assay [6] it was 1.39 (inactive); in assay [7], -0.282 (inactive). In addition, the z-score was -0.252 (inactive) in [8]; -0.0713 in assay [9]; -1.72 in [13]; -0.363 (inactive) in assay [14]; 0.25 (inactive) in assay [15]; 0.81 (inactive) in assay [16]. The composite z-score in [4] was 0.7 (inactive); in [10] it was -0.0703; in assay [11], 0.424 (inactive); in assay [12] it was 0.762.

On to `COCCOC(=O)N1C(=O)[C@@]2(c3cc(C#CC4=CCCCC4)ccc31)[C@H](C(=O)N1CCc3cc(OC)c(OC)cc3C1)[C@H]1C(=O)O[C@H](c3ccccc3)[C@H](c3ccccc3)N1[C@@H]2c1ccc(O)cc1`, for which the z-score in assay [1] was -0.03; in [2] it was 0.935 (inactive); in assay [3], -0.0713 (inactive); in assay [5] it was 0.802 (inactive); in [6], 2.23 (inactive); in assay [7] it was -0.724 (inactive). Further, the z-score was -0.169 (inactive) in [8]; 0.485 in [9]; -1.8 in [13]; 0.129 (inactive) in assay [14]; -0.0825 (inactive) in assay [15]; 0.246 (inactive) in assay [16]. Also, the composite z-score in [4] was 0.0434 (inactive); in assay [10], 0.072; in assay [11] it was 1.49 (inactive); in assay [12], 0.795.

Regarding `COCCOC(=O)N1C(=O)[C@@]2(c3cc(C#CCC(C(=O)OC)C(=O)OC)ccc31)[C@H](C(=O)N1CCCCCCC1)[C@H]1C(=O)O[C@H](c3ccccc3)[C@H](c3ccccc3)N1[C@@H]2c1ccccc1OCCO`, the z-score in assay [1] is 0.194; in assay [2], 0.63 (inactive); in assay [3], 0.683 (inactive); in assay [5], 1.45 (inactive); in assay [6] it was 1.62 (inactive); in [7] it was -0.82 (inactive). Moreover, the z-score in assay [8] is -1.29 (inactive); in assay [9], 0.0277; in assay [13], -2.4; in assay [14] it was 4.77 (inactive); in [15], 0.122 (inactive); in assay [16] it was 0.0392 (inactive). Further, the composite z-score in assay [4] is 0.256 (inactive); in [10], 0.212; in assay [11], 2.48 (inactive); in assay [12] it was 0.483.

In the case of `CN(C)C(=O)[C@]1(Cc2ccccc2CN=[N+]=[N-])N=C(c2ccc(OCCCO)cc2)O[C@@H]1c1ccccc1N=[N+]=[N-]`, the z-score in [1] is 0.142; in assay [2], -0.0107 (inactive); in [3], -1.54 (inactive); in assay [5], 0.0533 (inactive); in assay [6], 1.37 (inactive); in assay [7], 0.377 (inactive). Besides, the z-score in assay [8] was 0.529 (inactive); in assay [9], -1.63; in [13] it was -1.89; in assay [14], -1.57 (inactive); in assay [15], -0.72 (inactive); in assay [16], -0.903 (inactive). Further, the composite z-score was -0.607 (inactive) in [4], 0.181 in assay [10], 0.854 (inactive) in assay [11] and 0.624 in assay [12].
